Reference: PubChem BioAssay (NCI)
Compounds without any hit were thinned out: in the full panel of roughly 79,000, 15% have a hit. Active and inactive are the calls of the source. Rule as the data show it: active = growth inhibition above about 70%; inactive = the rest.

Tests used:
[1] = NCI Yeast Anticancer Drug Screen. Data for the wt1 strain (AID 149);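 also: 0% = growth of vehicle-treated wt1 cultures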; settings: S. cerevisiae wt1 strain (SPY 50644) growth inhibition, active compounds read high
How it was run: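 Compounds are added to wt1 yeast cultures. Growth is then measured. Inhibition is expressed relative to vehicle-treated controls.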

[2] = NCI Yeast Anticancer Drug Screen. Data for the rad50EPP+ strain (AID 151);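 also: 0% = growth of vehicle-treated control cultures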; settings: S. cerevisiae rad50 mutant strain, active compounds read high
How it was run: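 Exposing the rad50EPP+ strain to each compound, growth was compared with vehicle-only cultures to give inhibition.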

[3] = NCI Yeast Anticancer Drug Screen. Data for the mgt1 strain (AID 153); settings: S. cerevisiae mgt1 mutant growth inhibition, active compounds read high
How it was run: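 Genetically defined yeast (mgt1) treated with compound; inhibition of growth expressed against vehicle-treated controls.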

[4] = NCI Yeast Anticancer Drug Screen. Data for the rad50 strain (AID 155);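 also: 0% = growth of vehicle-only cultures of the same strain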; settings: S. cerevisiae rad50 strain growth inhibition, active compounds read high
How it was run: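 Inhibition values express reduced yeast growth in compound-treated cultures relative to vehicle-treated controls.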

[5] = NCI Yeast Anticancer Drug Screen. Data for the mec2-1 strain (AID 157); settings: S. cerevisiae mec2-1 strain, active compounds read high
How it was run: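 Readout is yeast growth inhibition, normalised to vehicle-treated controls, in the mec2-1 strain exposed to compound.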

[6] = NCI Yeast Anticancer Drug Screen. Data for the rad14 strain (AID 159);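 also: 0% = growth of vehicle-treated control cultures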; settings: S. cerevisiae rad14 strain growth inhibition, active compounds read high
How it was run: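 A mutant yeast strain defective in DNA damage repair is treated with compound; inhibition of its growth is scored against untreated, vehicle-exposed cultures.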

[7] = NCI Yeast Anticancer Drug Screen. Data for the sgs1 mgt1 strain (AID 161);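 also: 0% = growth of cultures given vehicle only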; settings: S. cerevisiae sgs1 mgt1 strain, active compounds read high
How it was run: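 Compounds are added to genetically altered yeast, and growth is compared with cultures given vehicle alone to give percent inhibition.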

[8] = NCI Yeast Anticancer Drug Screen. Data for the CLN2oe strain (AID 163);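 also: 0% = growth of vehicle-only control cultures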; settings: S. cerevisiae CLN2oe strain, active compounds read high
How it was run: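 Values reflect how much compound exposure reduced yeast growth, referenced to vehicle-exposed cells. Assay organism is a strain with a defined genetic change affecting cell-cycle control.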

[9] = NCI Yeast Anticancer Drug Screen. Data for the cln2 rad14 strain (AID 165);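 also: 0% = growth equal to vehicle treated cultures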; settings: S. cerevisiae cln2 rad14 strain, active compounds read high
How it was run: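 Relative to vehicle controls, growth inhibition of compound-treated cln2 rad14 yeast was recorded.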

[10] = NCI Yeast Anticancer Drug Screen. Data for the bub3 strain (AID 167); settings: S. cerevisiae bub3 mutant strain, active compounds read high
How it was run: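 Steps: expose the mutant yeast strain to compound; grow alongside vehicle-treated cultures; measure growth; express inhibition against the vehicle cultures.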

[11] = NCI Yeast Anticancer Drug Screen. Data for the wt2 strain (AID 169);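 also: 0% = growth of vehicle-treated yeast cultures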; settings: S. cerevisiae wt2 strain growth inhibition, active compounds read high
How it was run: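 Values express reduction in yeast growth under compound treatment, referenced to vehicle-treated cells.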

[12] = NCI Yeast Anticancer Drug Screen. Data for the mlh1 strain (AID 171);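 also: 0% = growth of vehicle-treated control cultures of the same strain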; settings: S. cerevisiae mlh1 strain growth inhibition, active compounds read high
How it was run: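 Steps: expose the defined-mutant yeast strain to compound; expose a parallel culture to vehicle; measure growth; express compound effect as inhibition relative to the vehicle culture.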

[13] = NCI Yeast Anticancer Drug Screen. Data for the sgs1 strain (AID 173);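 also: 0% = growth of vehicle-only control cultures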; settings: S. cerevisiae sgs1 mutant, active compounds read high
How it was run: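 Treat defined-mutant yeast with compound; measure growth; calculate inhibition relative to vehicle-treated cells.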

[14] = NCI Yeast Anticancer Drug Screen. Data for the mlh1 rad18 strain (AID 175); settings: S. cerevisiae mlh1 rad18 strain growth inhibition, active compounds read high
How it was run: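 Test agents were incubated with a yeast strain of defined genotype (DNA damage repair defect). Inhibition of growth was derived by comparison with vehicle-exposed cultures.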

[15] = NCI Yeast Anticancer Drug Screen. Data for the rad18 strain (AID 177); settings: S. cerevisiae rad18 mutant growth inhibition, active compounds read high
How it was run: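 A genetically defined yeast mutant impaired in DNA damage repair was treated with test compounds, then its growth was measured against cultures receiving vehicle alone.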

[16] = at 5.0 µM (retest, dose inferred, filed as 0.5)
[17] = at 50.0 µM (retest, dose inferred, filed as 5.0)

Measured: growth inhibition

CC(C)=CC(=O)O[C@@H]1CC(C)(C)CC2C3=CCC4[C@]56CC[C@](O)(OC5)C(C)(C)C6CC[C@@]4(C)C3(C)CC[C@]21C(=O)O (stereo partly drawn)
active: [1]; at 11.0 µM 85% | [1]; at 33.0 µM 93% | [1]; at 100.0 µM 92% | [3]; at 33.0 µM 89% | [3]; at 100.0 µM 91% | [4]; at 11.0 µM 75% | [4]; at 33.0 µM 94% | [4]; [17] 88% | [4]; at 50.0 µM 82.3% | [4]; at 100.0 µM 90% | [5]; at 33.0 µM 88% | [5]; [17] 87% | [5]; at 50.0 µM 83.2% | [5]; at 100.0 µM 89% | [6]; at 33.0 µM 78% | [6]; at 100.0 µM 84% | [7]; [17] 89% | [7]; at 50.0 µM 85.2% | [8]; at 11.0 µM 85% | [8]; at 33.0 µM 95% | [8]; at 100.0 µM 93% | [9]; [17] 92% | [9]; at 50.0 µM 79.3% | [10]; at 11.0 µM 81% | [10]; at 33.0 µM 92% | [10]; [17] 91% | [10]; at 50.0 µM 81.3% | [10]; at 100.0 µM 92% | [11]; at 33.0 µM 91% | [11]; at 100.0 µM 94% | [12]; at 33.0 µM 87% | [12]; at 100.0 µM 90% | [13]; at 11.0 µM 83% | [13]; at 33.0 µM 95% | [13]; at 100.0 µM 95% | [14]; [17] 90% | [14]; at 50.0 µM 78% | [15]; at 33.0 µM 95% | [15]; at 100.0 µM 94%
inactive: [1]; at 1.2 µM -23% | [1]; at 3.7 µM 44% | [2]; at 1.2 µM -9% | [2]; at 3.7 µM -1% | [2]; at 11.0 µM 7% | [2]; at 33.0 µM 14% | [2]; at 100.0 µM 6% | [3]; at 1.2 µM -15% | [3]; at 3.7 µM 11% | [3]; at 11.0 µM 57% | [4]; at 1.2 µM 1% | [4]; at 3.7 µM 36% | [4]; [16] 10% | [5]; at 1.2 µM -8% | [5]; at 3.7 µM 31% | [5]; [16] 27% | [5]; at 11.0 µM 69% | [6]; at 1.2 µM -15% | [6]; at 3.7 µM 2% | [6]; at 11.0 µM 44% | [7]; [16] 11% | [8]; at 1.2 µM -5% | [8]; at 3.7 µM 54% | [9]; [16] 33% | [10]; at 1.2 µM -18% | [10]; at 3.7 µM 27% | [10]; [16] 25% | [11]; at 1.2 µM -11% | [11]; at 3.7 µM 18% | [11]; at 11.0 µM 61% | [12]; at 1.2 µM -13% | [12]; at 3.7 µM 21% | [12]; at 11.0 µM 58% | [13]; at 1.2 µM -3% | [13]; at 3.7 µM 46% | [14]; [16] -11% | [15]; at 1.2 µM 9% | [15]; at 3.7 µM 42% | [15]; at 11.0 µM 36%
